Laboratory results: publication PMC5869772, “Quantitative profiling of BATF family proteins/JUNB/IRF hetero-trimers using Spec-seq”

Columns and labels:
Experiment in all cases: Spec-seq (EMSA and sequencing of bound and unbound bands); 100 nM BATFx-JUNB, 1 uM dsDNA library, 50 mM K acetate, 20 mM Tris-acetate, 10 mM Mg acetate, 100 ug/ml BSA, pH 7.9, 10% glycerol, 30 min on ice; native 9% PAGE at 4 C; low values mean tight binding
Settings in all cases: protein: recombinant;recombinant; tags: N-terminal mCherry-TEV, cleaved off;C-terminal 6His; copies: 1;1; dsDNA, one strand shown
[1] = target: T1, BATF;JUNB (human;human, UniProt Q16520;P17275 1-125;148-347, |)
T1 sequence 1: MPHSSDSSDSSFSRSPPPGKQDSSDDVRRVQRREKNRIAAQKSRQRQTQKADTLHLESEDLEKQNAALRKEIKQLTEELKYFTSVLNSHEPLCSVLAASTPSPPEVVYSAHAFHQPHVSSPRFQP
T1 sequence 2: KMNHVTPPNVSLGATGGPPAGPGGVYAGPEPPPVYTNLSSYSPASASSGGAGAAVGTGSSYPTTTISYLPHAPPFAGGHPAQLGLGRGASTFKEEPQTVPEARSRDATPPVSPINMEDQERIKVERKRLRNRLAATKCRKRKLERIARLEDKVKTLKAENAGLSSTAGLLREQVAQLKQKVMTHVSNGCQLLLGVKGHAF
Method in brief: (§1)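 The protein, at 100 nM, was incubated with 1 μM double-stranded degenerate DNA library for 30 min on ice in NEB Cutsmart buffer with 10% glycerol, then resolved by native 9% PAGE at 4 °C. Excised bound and unbound bands were PCR-barcoded and Illumina-sequenced, and each sequence's relative binding energy in kT is −ln of its bound/unbound read-count ratio.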

[2] = target: T2, BATF2 (bZIP);JUNB (human;human, UniProt Q8N1L9;P17275 1-142;148-347, |)
T2 sequence 1: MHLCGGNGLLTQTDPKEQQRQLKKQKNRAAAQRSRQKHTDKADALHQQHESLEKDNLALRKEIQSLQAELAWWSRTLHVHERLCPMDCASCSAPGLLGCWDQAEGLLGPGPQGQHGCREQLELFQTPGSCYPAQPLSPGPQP
T2 sequence 2: T1 sequence 2
Method in brief: as §1

[3] = target: T3, BATF3;JUNB (human;human, UniProt Q9NR55;P17275 1-127;148-347, |)
T3 sequence 1: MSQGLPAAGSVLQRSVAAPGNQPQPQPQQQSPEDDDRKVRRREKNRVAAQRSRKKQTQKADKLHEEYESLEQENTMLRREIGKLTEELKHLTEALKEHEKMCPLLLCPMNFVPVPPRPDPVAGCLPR
T3 sequence 2: T1 sequence 2
Method in brief: as §1

Row | Sequence | binding signal [1] [kT] | binding signal [2] [kT] | binding signal [3] [kT]
1 | GATAGTCTCATTTTCACCCCGTGAAAAGACGTCATTGTTCCATTACAGTATCTGT | -0.231 | -0.0139 | -0.682
2 | GATAGTCTCATTTTCACCCCGTGAAATGACGTCATTGTTCCATTACAGTATCTGT | -1.05 | -1.32 | -1.75
3 | GATAGTCTCATTTTCACCCCGTGAAATGACGTGATTGTTCCATTACAGTATCTGT | -0.588 | -0.181 | -1.06
4 | GATAGTCTCATTTTCACCCCGTGAAATGACATCATTGTTCCATTACAGTATCTGT | -0.531 | -0.296 | -1.1
5 | GATAGTCTCATTTTCACCCCGTGAAATGACTTCATTGTTCCATTACAGTATCTGT | -0.183 | 0.172 | -0.643
6 | GATAGTCTCATTTTCACCCCGTGAAATGACTCCATTGTTCCATTACAGTATCTGT | -0.151 | 0.566 | 0.168
7 | GATAGTCTCATTTTCACCCCGTGAAATAACTCATTTGTTCCATTACAGTATCTGT | -0.0626 | 0.612 | 0.332
8 | GATAGTCTCATTTTCACCCCGTGAAATGAGACACTTGTTCCATTACAGTATCTGT | 0.71 | 1.71 | 1.3
9 | GATAGTCTCATTTTCACCCCGTGAAATGACGCATTTGTTCCATTACAGTATCTGT | -0.475 | 0.109 | -0.479
10 | GATAGTCTCATTTTCACCCCGTGAAATGACTCGATTGTTCCATTACAGTATCTGT | -0.328 | 0.519 | 0.109
11 | GATAGTCTCATTTTCACCCCGTGAAATGAGTCGTTTGTTCCATTACAGTATCTGT | -0.00852 | 0.968 | 0.536
12 | GATAGTCTCATTTTCACCCCGTGAAATGAGCCATTTGTTCCATTACAGTATCTGT | 0.392 | 1.26 | 0.914
13 | GATAGTCTCATTTTCACCCCGTGAAAATCAGTCATTGTTCCATTACAGTATCTGT | -0.547 | 0.0501 | -0.272
14 | GATAGTCTCATTTTCACCCCGTGAAATGAGTAAGTTGTTCCATTACAGTATCTGT | -0.362 | 0.572 | 0.139
15 | GATAGTCTCATTTTCACCCCGTGAAACAGAGTCATTGTTCCATTACAGTATCTGT | -0.149 | 0.309 | -0.0855
16 | GATAGTCTCATTTTCACCCCGTGAAATGAGGCAATTGTTCCATTACAGTATCTGT | 0.661 | 1.12 | 0.808

Row | Sequence | binding signal [1] [kT] | binding signal [2] [kT] | binding signal [3] [kT]
17 | GATAGTCTCATTTTCACCCCGTGAAATGAGACAATTGTTCCATTACAGTATCTGT | 0.693 | 1.52 | 0.853
18 | GATAGTCTCATTTTCACCCCGTGAAATGACGTCGTTGTTCCATTACAGTATCTGT | -0.291 | 0.27 | -0.759
19 | GATAGTCTCATTTTCACCCCGTGAAATGACTTATTTGTTCCATTACAGTATCTGT | -0.08 | 0.489 | 0.185
20 | GATAGTCTCATTTTCACCCCGTGAAACTGGGTCATTGTTCCATTACAGTATCTGT | 0.364 | 0.724 | 0.562
21 | GATAGTCTCATTTTCACCCCGTGAAATGAGTCTCTTGTTCCATTACAGTATCTGT | 0.273 | 1.09 | 0.936
22 | GATAGTCTCATTTTCACCCCGTGAAATGAGTCGCTTGTTCCATTACAGTATCTGT | 0.025 | 1.18 | 0.711
23 | GATAGTCTCATTTTCACCCCGTGAAATGACGTCCTTGTTCCATTACAGTATCTGT | 0.097 | 0.602 | -0.0593
24 | GATAGTCTCATTTTCACCCCGTGAAATGAGTGATTTGTTCCATTACAGTATCTGT | 0.0243 | 0.704 | 0.444
25 | GATAGTCTCATTTTCACCCCGTGAAATCGAGTCATTGTTCCATTACAGTATCTGT | -0.54 | 0.0512 | -0.401
26 | GATAGTCTCATTTTCACCCCGTGAAATGAGTCCCTTGTTCCATTACAGTATCTGT | 0.424 | 1.38 | 1.03
27 | GATAGTCTCATTTTCACCCCGTGAAATTGTGTCATTGTTCCATTACAGTATCTGT | -0.292 | -0.0836 | -0.677
28 | GATAGTCTCATTTTCACCCCGTGAAATGACTAAATTGTTCCATTACAGTATCTGT | -0.125 | 0.513 | 0.0877
29 | GATAGTCTCATTTTCACCCCGTGAAATGACGCCATTGTTCCATTACAGTATCTGT | -0.429 | 0.257 | -0.802
30 | GATAGTCTCATTTTCACCCCGTGAAAGTGTGTCATTGTTCCATTACAGTATCTGT | -0.342 | -0.00937 | -0.359
31 | GATAGTCTCATTTTCACCCCGTGAAATGAGTAAATTGTTCCATTACAGTATCTGT | -0.0981 | 0.684 | 0.363
32 | GATAGTCTCATTTTCACCCCGTGAAATGAGGCATTTGTTCCATTACAGTATCTGT | 0.568 | 1.08 | 0.744
